Test results from PubChem BioAssay AID778 (Sanford-Burnham Center for Chemical Genomics, 2007).
Hit rate of the full screen: of about 96,000 compounds, about 20,000 (21%) were called active. Only a sample is shown. Values without a mark were called inactive.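 Rule for the calls: active = CYP2C19 inhibition above a set limit at 5 µM in the primary screen (cut at about 50% in these data); inactive = the rest.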

target: Cytochrome P450 2C19 (Homo sapiens) (UniProt P33261); test: blockers of cytochrome P450 2C19 activity – biochemical, luminescence, ADME assay, primary screen (AID 778); conditions: CYP2C19 Supersomes, luciferin-H EGE luminescence, 30 min; at 5 µM; stronger effect = higher value;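 note: plate controls were negative control wells for no effect and 2.5 mM tranylcypromine positive control for full effect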
Sequence (P33261 whole entry, looked up): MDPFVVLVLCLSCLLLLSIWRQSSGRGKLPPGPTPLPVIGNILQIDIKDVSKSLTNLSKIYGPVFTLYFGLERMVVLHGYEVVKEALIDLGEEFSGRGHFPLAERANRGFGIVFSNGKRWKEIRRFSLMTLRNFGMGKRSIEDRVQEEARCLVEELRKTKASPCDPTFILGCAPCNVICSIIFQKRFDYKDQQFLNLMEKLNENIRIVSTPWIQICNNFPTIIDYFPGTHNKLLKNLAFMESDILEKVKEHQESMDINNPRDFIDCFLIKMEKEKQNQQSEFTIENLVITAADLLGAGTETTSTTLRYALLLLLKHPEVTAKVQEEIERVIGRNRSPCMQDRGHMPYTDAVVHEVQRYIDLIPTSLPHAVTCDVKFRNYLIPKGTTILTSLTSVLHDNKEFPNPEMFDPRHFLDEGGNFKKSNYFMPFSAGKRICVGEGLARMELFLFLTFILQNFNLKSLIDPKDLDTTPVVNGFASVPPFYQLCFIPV

Row | SMILES | inhibition
1 | C=CCOc1ccc(C2/C(=C(\O)c3c(C)[nH]c(C(=O)OC)c3C)C(=O)C(=O)N2CCN(C)C)cc1 (stereo not given) | 2.1%
2 | CCn1c2ccccc2c2cc(NC(=O)C/C(C)=N/NC(=O)c3ccccc3N)ccc21 | 54.7% (active)
3 | CCC(C)NC(=O)CSC1=Nc2ccccc2C2=NC(CCC(=O)NCc3ccco3)C(=O)N12 (stereo not given) | 6.1%
4 | C=CCNc1nc(N)c(C(=C(C#N)C#N)c2ccccc2)s1 | 21.5%
5 | C=CCn1c(COc2cccc3cccnc23)nnc1SCC(=O)OC | 26.2%
6 | COC(=O)CN1C(=O)C(O)=C(C(C)=O)C1c1ccc([N+](=O)[O-])cc1 (stereo not given) | -14.6%
7 | O=C(Nc1ccc(Cl)cc1)c1cc2nc(C3CC3)cc(C(F)(F)F)n2n1 | -6.4%
8 | CC(=O)c1sc(NC(=O)c2cccc3ccccc23)nc1C | -21.9%
9 | COc1cc(C2CC(=O)N3CN(Cc4ccccc4)CSC3=C2C#N)ccc1OCc1ccccc1 (stereo not given) | 33%
10 | CCOC(=O)CNC(=O)c1nn(-c2cccc(OC)c2)c(=O)c2ccccc12 | 5.3%
11 | CN(Cc1ccccc1)c1nc2c(c(=O)[nH]c(=O)n2C)n1CCSc1nc2ccccc2[nH]1 | 38.5%
12 | O=P(c1cccs1)(c1cccs1)c1cccs1 | 7.9%
13 | CC(Sc1nncn1C)C(=O)Nc1ccccc1-c1ccccc1 (stereo not given) | 9.5%
14 | COc1ccccc1-c1cc(C(=O)N2CCCCC2)no1 | 52.8% (active)
15 | COc1cccc(C(=O)Nc2ccc(N3CCCC3)cc2)c1 | 48.4%
16 | CCCOc1ccc(C2NC(=O)NC(c3ccccc3)=C2C(C)=O)cc1OCC (stereo not given) | 11%
17 | O=C(CSc1nnc(-c2cccs2)n1Cc1ccccc1)N1CCc2ccccc2C1 | 31.9%
18 | NS(=O)(=O)c1ccc(CCNC(=O)Nc2ccc(Cl)cc2)cc1 | 24.5%
19 | CCn1c(CNc2ccc(OC)cc2)nnc1SCC(=O)c1ccc(OC)cc1 | 33.9%
20 | O=C(CCNS(=O)(=O)c1ccccc1C(F)(F)F)NCc1ccc2c(c1)OCO2 | 84.6% (active)
21 | CC(C)(O)C(=O)NN(C(=O)c1ccccc1)c1cccc(Br)c1 | 2.5%
22 | CCc1cc2c(=O)c(-c3ccon3)c(N)oc2cc1OC | 1.3%

Row | SMILES | inhibition
23 | COc1ccccc1NC1=NC(c2ccc(Cl)cc2)N=C(N)N1 (stereo not given) | 92.6% (active)
24 | O=C(OCc1nnc(-c2ccccc2)o1)c1ccc2c(c1)C(=O)N(CCc1ccccc1)C2=O | 0.5%
25 | Cc1nnc(OCC(=O)NCCC2=CCCCC2)c2ccccc12 | 55.2% (active)
26 | CN1CCN(C(=O)C2C3C=CC(C3)C2C(=O)O)CC1 (stereo not given) | 33.8%
27 | Cn1cccc1Cc1nnc(SCC(=O)NCCc2ccccc2)n1-c1ccc(F)cc1 | 59.6% (active)
28 | C#CCN(N(C)c1ncc(C(F)(F)F)cc1Cl)S(=O)(=O)c1ccc2ccccc2c1 | 94.5% (active)
29 | CC(=O)Oc1ccc(C(=O)Nc2nccs2)cc1 | 16.7%
30 | CCOc1cccc(C(=O)Nc2cnn(Cc3ccccc3)c2)c1 | 8.6%
31 | Cn1c(CC(=O)Nc2ccccc2)nnc1SCC(=O)c1ccccc1 | 33.2%
32 | Cn1c(NC(=O)c2ccco2)c(-c2ccccc2Cl)c(=O)c2ccccc21 | -6.5%
33 | CC1(C)C/C(=C(/C#N)C(N)=O)CCO1 | -16.7%
34 | COc1ccc(CNC(=O)C2CCN(S(=O)(=O)N3CCOCC3)CC2)cc1 | -11.9%
35 | O=C(Nc1c2c(nn1-c1ccc(F)cc1)CS(=O)C2)C12CC3CC(CC(C3)C1)C2 (stereo not given) | 9.1%
36 | O=C(Nc1ccccc1)OCc1cn(-c2ccc(Cl)cc2)nn1 | -1.4%
37 | COc1ccc(Cl)cc1C(=O)NCC#N | -3.6%
38 | CC1C(c2ccccc2)=[N+]([O-])C2(CCCC2)N1O (stereo not given) | 18.6%
39 | Nn1c(Cc2cccc3ccccc23)nnc1SCC(=O)N1CC(=O)Nc2ccccc21 | -8.7%
40 | CC(=O)Nc1nonc1-c1nc2ccccc2n1Cc1ccccn1 | -7.6%
41 | COCCn1c(-c2ccc(OC)c(OC)c2)nc2ccccc21 | 0.9%
42 | COc1cc(Cl)c(C)cc1NC(=O)CSc1nnc(-c2cccnc2)n1Cc1ccco1 | 60.5% (active)
43 | CC(=O)c1ccc(Cc2ncc(C(F)(F)F)cc2Cl)s1 | 16.5%
44 | N=c1c2c3c(sc2ncn1CCCN1CCOCC1)CCCCC3 | 7.8%

Row | SMILES | inhibition
45 | Cc1csc(NC(=O)CN2CCCCCC2)n1 | 22.8%
46 | OCCN(Cc1ccccc1)Cc1ccc(Cl)cc1 | 100% (active)
47 | COc1ccc(-c2nc3n(c2Br)CCC3)cc1 | 32.9%
48 | Cc1cc2nnc(SCC(=O)N3CCN(c4ccccc4)CC3)n2c(N)n1 | -9.1%
49 | COc1ccc(N2CC(C)Cn3c2nc2c3c(=O)n(Cc3ccccc3F)c(=O)n2C)c(OC)c1 (stereo not given) | -10.2%
50 | COc1cc(C(=O)NC(=S)NCc2ccco2)cc(OC)c1OC | 28.5%
51 | O=C(/C=C/c1ccccc1)c1ccoc1 | 35%
52 | O=C(Oc1ccc([N+](=O)[O-])cc1)c1ccc2ccccc2n1 | 0%
53 | O=[N+]([O-])c1ccccc1OCCCCN1CCCCC1 | 1%
54 | Cc1cc(C)n(C(=O)c2ccc(C)c(S(=O)(=O)N3CCOCC3)c2)n1 | 68.7% (active)
55 | CCN(CC)S(=O)(=O)c1ccc2[nH]cc(C(=O)NCCc3ccccc3)c(=O)c2c1 | 4.6%
56 | CC(C)c1ccc(NS(=O)(=O)c2cn(C)c(=O)n(C)c2=O)cc1 | 34%
57 | c1ccc(Cc2nn3c(Cn4cnc5ccccc54)nnc3s2)cc1 | 39%
58 | CCN(CC)c1ccc(C2C3CCCCC3(O)CCN2CC(=O)Nc2ccccc2)cc1 (stereo not given) | 21.9%
59 | O=C(c1ccco1)N1CCN(c2cccc(Cl)c2)CC1 | 19.9%
60 | O=C(Cc1nn[nH]n1)NCCC1=CCCCC1 | -1.9%
61 | Cn1c(=O)c(C(=O)Nc2ncccn2)c(O)c2ccccc21 | 7.9%
62 | CCCNS(=O)(=O)c1ccc(CCC(=O)NCc2cccnc2)cc1 | 22.4%
63 | Cc1cc(C)cc(N(CC(=O)Nc2c(C)n(C)n(-c3ccccc3)c2=O)S(C)(=O)=O)c1 | 63.2% (active)
64 | COc1ccc(/C=C(\NC(=O)c2ccc(OC)c(OC)c2)C(=O)NCCc2c[nH]c3ccccc23)cc1 | 35.2%
65 | CCOC(=O)c1ccc2c(c1)nc(SCC(=O)NC(C)C)n2CC | 85.7% (active)
